The results in this text go back to PubChem BioAssay AID434958 (Southern Research Specialized Biocontainment Screening …, 2010).

Screen size: about 1,200 compounds; about 400 (33%) were called active. The rule behind the calls is not given here. A selection follows. Entries with a potency or affinity are not part of this list.

A short description of the test: mammalian cell cytotoxicity, dose response, cytotoxicity control (AID 434958).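 Note: cells exposed to compound for 72 hours before readout.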 The settings on record: cytotoxicity counter-screen; series mostly up to 40 µM.
On to `O=C(OCC(=O)c1ccc[nH]1)C1=COCCO1`, for which the call was inactive.
For the molecule `COc1ccc(C(=O)n2c(SC)nc3cc4c(cc32)OCCO4)cc1`, the result was inactive.
Take `Cc1ccc(OC(=O)COc2ccccc2)c(-n2nc3ccccc3n2)c1`: the result was inactive.
For `N#Cc1c(SCC(=O)O)nc(N2CCCCC2)c2c1CCCC2`, the molecule was classed as inactive.
`Cc1cccc(C)c1OCC(=O)NNC(=O)CNC(=O)c1ccc(OC(F)F)cc1`: the call was inactive.
For `CCn1c(SCc2nc(-c3cccs3)no2)nnc1-c1c[nH]c2ccccc12`, the molecule was classed as inactive.
Under `C=C(C)COc1ccc(-c2nc(N)ncc2Oc2ccc(OC)cc2)c(O)c1` stands “inactive”; under `COc1cccc(CNC(=O)C(Cc2ccccc2)n2cccc2)c1` (stereo not drawn), “inactive”; under `CC(=O)C1=C(C)NC(SCC(=O)c2ccccc2)=C(C#N)C1CC(C)C` (stereo not drawn), “inactive”.
Regarding `Nc1nc2ccccc2n1C(=O)c1cccs1`, the molecule was classed as inactive.
For the molecule `O=C(COc1ccccc1)NNC(=O)c1cc2ccccc2oc1=O`, the result was inactive.
As for `COCCNC(=O)COc1ccc(Oc2ccccc2)cc1`, the entry is “inactive”; as for `O=C1Nc2c(ccc(Cl)c2Cl)C(=O)C1(F)c1ccccc1` (stereo not drawn), “inactive”.
As for `CCOC(=O)c1cnn(-c2ncnc3sc4c(c23)CCC4)c1N`, the entry is “inactive”; as for `Cc1cc(C(=O)Nc2ccc(Br)cc2F)n(-c2ccccc2)n1`, “inactive”.
As for `Cc1cc(=O)n2c(-c3ccccc3C)n[nH]c2n1`, the entry is “inactive”; as for `CC(=O)Nc1ccc(S(=O)(=O)Nc2cccc3cccnc23)cc1`, “inactive”; as for `Cc1ccc(NC(=O)/C=C\C(=O)O)c([N+](=O)[O-])c1`, “inactive”.
As for `Cc1ccc(C)c(SCC(=O)OCC(=O)N2CC(C)OC(C)C2)c1` (stereo not drawn), the molecule was classed as inactive.
As for `COc1ccccc1CNC(=O)COC(=O)C1=COCCO1`, the call was inactive.
For `O=C(CC1SC(=O)NC1=O)Oc1ccc(/C=N/NC(=O)c2ccccc2O)cc1` (stereo not drawn), the call was inactive.
Under `Cc1oc(C(C)(C)C)cc1C(=O)Nc1ccc2c(c1)OCCO2` stands “inactive”; under `CCOC(=O)c1ccc(NC(=O)Cc2coc3cc4c(cc23)CCC4)cc1`, “inactive”; under `COc1ccc2[nH]c3c(c2c1)CCN=C3C`, “inactive”.
As for `O=C(COC(=O)C1CC1)c1c[nH]c2ccccc12`, the entry is “inactive”.
Under `C=CCN(C(=O)CN1CCOCC1)c1nc(C)c(-c2ccccc2)s1` stands “inactive”; under `N#CCOC(=O)/C=C/c1ccc2c(c1)OCO2`, “inactive”.
Turning to `CCc1cc2c(-c3ccccc3)cc(=O)oc2cc1OC(C)C(C)=O` (stereo not drawn), the outcome was inactive.
On to `COc1cc(NC(=O)c2cccc(Cl)c2)c(OC)cc1NC(=O)CN1CCCCC1`, for which the molecule was classed as inactive.
Under `COc1ccc(NC(=O)c2cc(Br)ccc2Cl)c(OC)c1` stands “inactive”.
As for `Cc1cccc(NC(=S)NC2CC3C=CC2C3)c1` (stereo not drawn), the entry is “inactive”; as for `CCSc1nnc(NC(=O)Cn2cnc3ccccc3c2=O)s1`, “inactive”.
Take `CCC(C(=O)NC1C(=O)N2C(C(=O)O)=C(CSc3nnc(C)s3)CSC12)c1ccccc1` (stereo not drawn): the result was inactive.
As for `Cn1nnnc1SCC(=O)Nc1ccccc1[N+](=O)[O-]`, the entry is “inactive”; as for `Cc1ccc(-n2nnnc2Sc2nc([N+](=O)[O-])nn2C)c(C)c1`, “inactive”; as for `O=C(Nc1ccccc1)Nc1csc2ccccc12`, “inactive”.
Under `O=C(NC1CCCCC1)C1CCN(c2nccs2)CC1` stands “inactive”; under `O=C(NC1c2ccccc2-c2ccccc21)c1ccco1`, “inactive”.
Under `C/C(=N/NC(=O)c1cccs1)c1ccc(NC(=O)COc2ccc(Cl)cc2)cc1` stands “inactive”; under `Cc1ccc(/C=N/NC(=O)c2cccs2)s1`, “inactive”; under `CCOc1ccc2nc(NC(=O)c3cnccn3)sc2c1`, “inactive”.
With `Cc1cc(C)c(-c2c(O)c3ccccc3n(C)c2=O)c(C)c1`, the call was inactive.
As for `Cc1cc(Br)ccc1NC(=O)CN1C(=O)C2CC=CCC2C1=O` (stereo not drawn), the entry is “inactive”.
Turning to `COc1cc(OC)cc(-c2c(C#Cc3ccsc3)c3cc(-c4ccc(OC)nc4)ccc3n2C)c1`, the molecule was classed as inactive.
Under `CCOc1cccc(=O)c2c(C)n(Cc3ccccc3)c(C)c12` stands “inactive”; under `CCOc1cc(N2CCOCC2)c(OCC)cc1NC(=O)c1cc(C)cc(C)c1`, “inactive”; under `Cn1c(=O)[nH]c(=O)c2c1nc(Br)n2CCC(=O)c1ccccc1`, “inactive”.
As for `C=CCSc1nnc2c(n1)OC(c1c(C)[nH]n(-c3ccccc3)c1=O)Nc1ccccc1-2` (stereo not drawn), the entry is “inactive”; as for `CCCCCc1ccc(-c2ccc(/C=C/C(N)=O)cc2)nc1`, “inactive”; as for `CN1c2ccccc2C(=O)NC1c1ccc([N+](=O)[O-])s1` (stereo not drawn), “inactive”.
Take `Cc1cccc(Cl)c1NC(=S)NN`: the outcome was inactive.
As for `CCOC(=O)c1sc(NC(=O)Cn2nnc3sc4c(c3c2=O)CCC(C(C)(C)C)C4)nc1C` (stereo not drawn), the entry is “inactive”; as for `CC1CCCN(C(=O)C2CCN(c3ncnc4c3nc3n4CCCCC3)CC2)C1` (stereo not drawn), “inactive”.
As for `CCOC(=O)NC1c2ccccc2Oc2ccccc21`, the entry is “inactive”.
Regarding `O=C(NNC(=O)c1ccc(Oc2cc(Cl)cc(Cl)c2)o1)c1ccccc1`, the result was inactive.
In the case of `CC(=O)c1ccccc1OCCOc1ncnc2sccc12`, the molecule was called inactive.
As for `COc1ccc([N+](=O)[O-])cc1NS(=O)(=O)c1ccc(C(=O)N2CCCC2)cc1`, the entry is “inactive”.
Under `O=C(Cc1ccccc1)NC(=S)Nc1ccc(N2CCCCC2)cc1` stands “inactive”.
In the case of `CC(=O)c1ccc(NC(=S)Nc2ccc(N3CCOCC3)cc2)cc1`, the molecule was classed as inactive.
For `Cc1ccc(CNC(=O)c2cn(C)c3ccc(S(=O)(=O)N4CCOCC4)cc3c2=O)cc1`, the molecule was called inactive.
As for `Cc1cccc2nc(COc3ccc4ccccc4c3Br)cn12`, the entry is “inactive”; as for `COC(=O)C1=C(C)NC(=O)/C1=C\c1cc(C)n(-c2cc(C)cc(C)c2)c1C`, “inactive”; as for `CCOC(=O)CNC(=O)c1cccnc1Oc1ccc(Cl)cc1`, “inactive”.
As for `COc1ccccc1NS(=O)(=O)c1cccc(N2CC(O)=C(c3ccccc3)C2=N)c1`, the molecule was called inactive.
As for `O=C(CCN1C(=O)c2ccccc2S1(=O)=O)Nc1ccc(Cl)cc1`, the entry is “inactive”; as for `CCC(=O)NC(=S)Nc1ccc(NC(=O)c2ccccc2[N+](=O)[O-])cc1`, “inactive”; as for `CC(/C=N/NC(=O)c1cc(-c2cccs2)[nH]n1)=C\c1ccccc1`, “inactive”.
Turning to `Cc1ccc(C)c(SCc2noc(C(=O)NCC3CCCO3)c2C(=O)O)c1` (stereo not drawn), the molecule was called inactive.
In the case of `O=C(O)Cc1csc(Nc2cccc(Cl)c2)n1`, the outcome was inactive.
`COC(=O)c1ccc(/C=N/Nc2nc(-c3ccc(C)cc3)cs2)cc1`: the outcome was inactive.
As for `CCOC(=O)N1CCN(CC(=O)Nc2nnc(C(F)(F)F)s2)CC1`, the entry is “inactive”; as for `COC(=O)N1C(=O)[C@](Cc2ccccc2)(c2ccccc2)N1C(=O)OC`, “inactive”.
As for `COc1ccc(Nc2cc(C(=O)NCc3ccco3)c3ccccc3n2)c(OC)c1`, the entry is “inactive”; as for `CCC(=O)Nc1cc(OC)c(NC(=O)c2ccccc2)cc1OC`, “inactive”.
Under `CC(C)C(=O)Nc1ccc(NC(=S)NC(=O)c2ccc([N+](=O)[O-])cc2)cc1` stands “inactive”.
As for `Cn1c(O)c(C2=c3ccccc3=NC2=O)[nH]c1=S`, the outcome was inactive.
Turning to `C=CCNC1=C(Cl)C(=O)N(c2cccc(Cl)c2Cl)C1=O`, the call was inactive.
As for `O=C(CN1C(=O)c2cccc([N+](=O)[O-])c2C1=O)N1CCN(c2ccc(F)cc2)CC1`, the entry is “inactive”; as for `Cc1cc(C)c(O)c(-c2cc(C(=O)NCc3ccccc3)[nH]n2)c1`, “inactive”; as for `CCCn1nc2cc(C(=O)NCCCCc3ccccc3)ccc2c1OCC`, “inactive”.
As for `COCCCNc1nc(SCc2ccccc2)nc2sc3c(c12)CCC3`, the entry is “inactive”; as for `CCC(CC)c1nnc(NC(=O)c2ccc(N3CCCCC3)c([N+](=O)[O-])c2)s1`, “inactive”.
As for `Cc1cc2ccccc2n1CCNC(=O)COc1ccccc1`, the entry is “inactive”.
With `Cc1ccc(C(=O)NCCc2nnc3ccc(SCC(=O)Nc4ccccc4C)nn23)cc1`, the outcome was inactive.
With `CCN(CC)c1ccc(S(=O)(=O)N2CCOCC2)cc1NC(=O)CSc1cccc[n+]1[O-]`, the outcome was inactive.
For `O=C(CNc1ccccc1Cl)Nc1cc(S(=O)(=O)N2CCOCC2)ccc1Cl`, the molecule was classed as inactive.
As for `CC(=O)COc1ccc2c3c(c(=O)oc2c1C)CCCCC3`, the result was inactive.
As for `CCOC(=O)Cn1nc(-c2ccc(C)cc2)c2ccccc2c1=O`, the entry is “inactive”; as for `CCOC(=O)C1CCN(C(=O)CCCCn2c(=O)[nH]c3ccccc3c2=O)CC1`, “inactive”; as for `Cc1ccc(NC(=O)C2(c3ccccc3)CC2(Cl)Cl)cc1C` (stereo not drawn), “inactive”.
Consider `Cc1ccccc1OCC(=O)Nc1ccccc1N1CCCCC1`, for which the molecule was called inactive.
Under `CCOc1cc(/C=N\Nc2ccc([N+](=O)[O-])cc2)ccc1OCC(=O)Nc1ccc(C)c(C)c1` stands “inactive”.
In the case of `CN(C)C(=O)c1ccc(-n2nc(C(F)(F)F)c3c2CCCC3)cc1`, the result was inactive.
Turning to `CC(=O)Nc1cccc(/C(C)=N/NC(N)=S)c1`, the molecule was classed as inactive.
Consider `Cc1c(-c2ccccc2)cnc2c(C)cccc12`, for which the result was inactive.
Under `Cc1cc(NC(=O)COc2nnc(-c3ccccc3)c3ccccc23)no1` stands “inactive”; under `Cc1cc(NC(=O)CSc2ncnc3c2cnn3-c2ccccc2)no1`, “inactive”; under `CCOC(=O)c1ccc(C(=O)NNC(=O)C2CC=CCC2)cc1` (stereo not drawn), “inactive”.
With `O=C(Nc1ccccc1)c1c2c(nc3ccccc13)CCCC2`, the molecule was called inactive.
Under `CC12CCC(C/C1=N/NC(=O)Nc1ccccc1)C2(C)C` (stereo not drawn) stands “inactive”.
As for `Cc1cc(C)c(C)c(S(=O)(=O)N2C(=S)NC(=O)C2C(C)C)c1C` (stereo not drawn), the entry is “inactive”; as for `O=C(c1cc2c(s1)CCCC2)n1cccn1`, “inactive”.
As for `O=C(CSc1nnc(SCc2ccc(Cl)cc2)s1)c1ccc2c(c1)OCO2`, the entry is “inactive”; as for `O=C(N/N=C\c1cn[nH]c1-c1ccc(Cl)cc1)c1cccs1`, “inactive”; as for `C=CCSc1nc2c(c(-c3ccsc3)c1C#N)CN(C)CC2`, “inactive”.
On to `O=C(NN1C(=O)C2C(C1=O)C1C=CC2C12CC2)c1ccncc1` (stereo not drawn), for which the outcome was inactive.
Under `O=c1[nH]c(CN(CCO)CCO)nc2c1C1(CCCCC1)Cc1ccccc1-2` stands “inactive”; under `CN(/N=C/c1ccncc1)c1cnc2ccccc2n1`, “inactive”.
Turning to `c1ccc(-c2n[nH]c3c2CCC3)cc1`, the outcome was inactive.
For `CSc1ncnc2c1ccn2CC(=O)Nc1ccc(C)c(C)c1`, the outcome was inactive.
As for `CCCOc1ccccc1NC(=O)/C=C/C(N)=O`, the entry is “inactive”.
Take `CC(=O)OCC(=O)Nc1ccc(C(C)=O)cc1`: the call was inactive.
Consider `CC(C)(C)[C@@H]1C=C(C(=O)Nc2ccccc2)O[C@H](OCc2ccc(CO)cc2)C1`, for which the molecule was classed as inactive.
